In PubChem BioAssay (NCI):
Compounds without any hit were thinned out: in the full panel of roughly 83,000, 20% have a hit.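 Negative percent growth values reflect cell death: -40 means 40% of the cells present at the start died, and -100 means all died.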 Unmarked numbers belong to inactive results. Calls of active or inactive are those of the source. How the source made its calls: active means growth percent below 10; inactive means the rest.

What was measured:
Assay in all cases: NCI-60 one-dose screen, 48 h (100 = growth as untreated, 0 = no growth, -100 = all killed)
Settings in all cases: 10 µM unless noted
NCI-H23 lung = tested on: NCI-H23 lung
NCI-H226 lung = tested on: NCI-H226 lung
NCI-H322M lung = tested on: NCI-H322M lung
HOP-62 NSCLC = tested on: HOP-62 NSCLC
NCI-H460 lung = tested on: NCI-H460 lung
HOP-92 NSCLC = tested on: HOP-92 NSCLC
NCI-H522 lung = tested on: NCI-H522 lung
A549/ATCC NSCLC = tested on: A549/ATCC NSCLC
COLO 205 colon = tested on: COLO 205 colon
DU-145 prostate = tested on: DU-145 prostate
K-562 leukemia = tested on: K-562 leukemia
MALME-3M melanoma = tested on: MALME-3M melanoma
MDA-MB-231 breast = tested on: MDA-MB-231 breast
RXF 393 renal = tested on: RXF 393 renal
SF-268 CNS = tested on: SF-268 CNS
SF-295 CNS = tested on: SF-295 CNS
SF-539 CNS = tested on: SF-539 CNS
UACC-257 melanoma = tested on: UACC-257 melanoma
M14 melanoma = tested on: M14 melanoma

| SMILES | growth (NCI-H23 lung) | growth (NCI-H226 lung) [%] | growth (NCI-H322M lung) [%] | growth (HOP-62 NSCLC) [%] | growth (NCI-H460 lung) | growth (HOP-92 NSCLC) | growth (NCI-H522 lung) | growth (A549/ATCC NSCLC) [%] | growth (COLO 205 colon) [%] | growth (DU-145 prostate) [%] | growth (K-562 leukemia) [%] | growth (MALME-3M melanoma) [%] | growth (MDA-MB-231 breast) | growth (RXF 393 renal) | growth (SF-268 CNS) [%] | growth (SF-295 CNS) | growth (SF-539 CNS) | growth (UACC-257 melanoma) [%] | growth (M14 melanoma) |
| --- | --- | --- | --- | --- | --- | --- | --- | --- | --- | --- | --- | --- | --- | --- | --- | --- | --- | --- | --- |
| O=C1C[C@H](Sc2nc(-c3ccc(F)cc3)cc(C(F)(F)F)n2)[C@H]2CO[C@@H]1O2 | 99.2% | 103 | 108 | 104 | 106% | 105% | -62.1% (active) | 102 | 75.8 | 89.9 | 53.3 | 89.1 | 96.2% | 96.6% | 101 | 109% | 103% | 104 | 97.8% |
| COc1ccc(-c2cc(-c3cccnc3)nc3sc4c(=O)n(-c5ccc(C)cc5)nnc4c23)cc1OC | 98% | 93 | 97.6 | 95.5 | 100% | 74.4% | 101% | 102 | 102 | 107 |  | 96 | 79.6% | 101% | 101 | 96.6% | 93.4% | 104 | 104% |
| COc1ccc(-c2cn3c(-c4ccc(OC)cc4)cnc3c(Oc3ccc4c(C)cc(=O)oc4c3)n2)cc1 | 33% | 70.7 | 82 | 40.9 | 26.4% | -13.6% (active) | 39.6% | 16.5 | 56.1 | 29.5 |  | 26.7 | 6.29% (active) | -20.8% (active) | 65.7 | 23.3% | -21.1% (active) | 29.2 | 38.6% |
| Cn1c2ccccc2c2c3c(c4c5ccccc5n(CCCCCC#N)c4c21)C(=O)N(O)C3=O | 4.85% (active) | 25.1 | 48.8 | 27.2 | 2.84% (active) | -11.2% (active) | -51.9% (active) | 34.2 | 62.8 | 16.3 | 16.2 | 28.6 | 27.9% | -21.8% (active) | 12.2 | 9.59% (active) | -33% (active) | 15.6 | 1.43% (active) |
| CN(CC(=O)N(Cc1ccc(C2CCCCC2)cc1)c1ccc(C(=O)NO)cc1)S(=O)(=O)c1c(F)c(F)c(F)c(F)c1F | 53.9% | 100 | 90 | 103 | 99.5% | 95% | 45.3% | 102 | 67.9 | 78.3 | 20.6 | 86.4 | 40.3% | 71.2% | 87 | 108% | 92.7% | 102 | 67.9% |
